Results on six compounds are retold here after PubChem BioAssay (NCATS).

For assay [1], the target named is Luciferin 4-monooxygenase (Photinus pyralis) (UniProt P08659). Nature of the assay: Biochemical firefly luciferase enzyme assay for NPC (AID 624030).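 Also: purified P. pyralis luciferase at 10 nM with luciferin and ATP substrate; series mostly up to about 59 µM; nearly all actives have a fitted effect of over 70% in size.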 In short, it runs like this:
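Purified P. pyralis luciferase at 10 nM in 50 mM Tris Acetate (final), luminescence read within 5 minutes of enzyme addition to compounds. Activity normalised to PTC124 versus DMSO; concentration-response curves classed by r2, magnitude and activity.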

The nature of assay [2]: S16 Schwann cell PMP22 intronic element firefly luciferase assay (AID 624032). Also: nearly all actives have a fitted effect of over 30% in size. Also: potency is read from the fitted curve at half-maximal effect. In short, it runs like this:
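Rat S16 Schwann cells stably carrying firefly luciferase driven by a PMP22 intronic element, in 10% FBS, treated 24 h at 37 C. ONE-Glo luminescence normalized to PTC124 control and DMSO (0%); curves classed by r2, magnitude and activity.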

Assay [3] can be described thus: qHTS of Trypanosoma Brucei Inhibitors: LOPAC Validation (AID 624147). In a few lines:
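Screened from lowest to highest concentration, compounds were pinned into TbPYK/substrate mixtures, and ADP (130 uM final) was added. Plates sat at room temperature for 45 min prior to Kinase-Glo Plus detection by luminescence.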
A general note: Quantitative high-throughput screening tests each substance at several concentrations.

The target of assay [4] is Glucagon-like peptide 1 receptor (Homo sapiens) (UniProt P43220). Nature of the assay: qHTS of GLP-1 Receptor Agonists: LOPAC Validation (AID 624148).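 Also: higher luminescence signal means agonism.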 In a few lines:
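HEK293 cells stably co-expressing GLP-1R and a cAMP-responsive luciferase reporter, plated 12 hours before compound, then incubated 4-6 hr at 37 deg C. Luminescence read 12 min after detection reagent.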

Assay [5] can be described thus: qHTS of Nrf2 Activators: LOPAC Validation (AID 624149). In short, it runs like this:
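Cells (AREc32_Fluc) are plated at 1000 per well in OPTI-MEM containing 5% FBS and left overnight. Compounds are pinned in and incubated 24 hr at 37 deg C, and firefly luciferase is detected with Steady-Glo.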

The nature of assay [6]: HTS Assay for Allosteric Antagonists of the Human D2 Dopamine Receptor: Hit Validation in HTRF (AID 624455).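 Also: stable D1 dopamine receptor cell line scored for blocking the D1 response.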 In short, it runs like this: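 Inhibition of the D1-mediated response is measured by HTRF in cells that stably express the D1 dopamine receptor. Compounds reaching this step are hits from calcium-flux antagonism testing at EC80 dopamine in inducible Hek293 Trex D2 cells.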

The target of assay [7] is Voltage-gated inwardly rectifying potassium channel KCNH2 (Homo sapiens) (UniProt Q12809). Nature of the assay: qHTS Assay for Small Molecule Inhibitors of the Human hERG Channel Activity (AID 588834).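 Also: top concentration of the series differs between compounds; lower thallium flux fluorescence means stronger hERG block; nearly all actives have a fitted effect of over 50% in size.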 In a few lines:
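Step 1: BacMam hERG transduction of U2OS, 4 hrs RT. Step 2: overnight 37 °C, plate 2000 cells/well, 4 hr. Step 3: FluxOR load, compound 10 min, stimulate, read fluorescence.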

The target of assay [8] is Glutaminase kidney isoform, mitochondrial (Homo sapiens) (UniProt O94925). In words: qHTS for Inhibitors of Glutaminase (GLS): LOPAC Validation (AID 624146).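 Also: glutamate product detected by oxidase and peroxidase coupled Amplex red fluorescence gain; series mostly up to about 46 µM; nearly all actives have a fitted effect of over 60% in size.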 In a few lines:
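Assay buffer: 45 mM KH2PO4 pH 8.2, 0.02% Tween-20. hKGA acts on L-glutamine (1 mM solution added); product glutamate is reported by an oxidase/peroxidase Amplex Red coupling, with fluorescence taken at baseline and 30 min.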

Assay [9] in a line: S16 Schwann cell viability assay (CellTiter-Glo assay) (AID 624031). Also: series mostly up to about 58 µM; nearly all actives have a fitted effect of over 70% in size. In a few lines: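 This viability control uses native rat S16 Schwann cells grown in DMEM plus 10% FBS. After a 24 h compound treatment at 37 °C, CellTiter-Glo luminescence reports ATP content, scaled against DMSO-treated and cell-free wells.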
(In general: ATP-based viability assays read luminescence as a measure of living cells.)

Results filed as inconclusive are left out. Calls of active or inactive are those of the source. Calls follow the shape of the dose curve; as a rule, active = well fitted curve in the direction sought with a large enough effect; inconclusive = small, poorly fitted or top-dose-only effect, or another doubt; inactive = no such curve, though single readings can be large; an effect the other way counts as inactive or inconclusive.

Luciferin 4-monooxygenase (Photinus pyralis), sequence (P08659 whole entry, looked up): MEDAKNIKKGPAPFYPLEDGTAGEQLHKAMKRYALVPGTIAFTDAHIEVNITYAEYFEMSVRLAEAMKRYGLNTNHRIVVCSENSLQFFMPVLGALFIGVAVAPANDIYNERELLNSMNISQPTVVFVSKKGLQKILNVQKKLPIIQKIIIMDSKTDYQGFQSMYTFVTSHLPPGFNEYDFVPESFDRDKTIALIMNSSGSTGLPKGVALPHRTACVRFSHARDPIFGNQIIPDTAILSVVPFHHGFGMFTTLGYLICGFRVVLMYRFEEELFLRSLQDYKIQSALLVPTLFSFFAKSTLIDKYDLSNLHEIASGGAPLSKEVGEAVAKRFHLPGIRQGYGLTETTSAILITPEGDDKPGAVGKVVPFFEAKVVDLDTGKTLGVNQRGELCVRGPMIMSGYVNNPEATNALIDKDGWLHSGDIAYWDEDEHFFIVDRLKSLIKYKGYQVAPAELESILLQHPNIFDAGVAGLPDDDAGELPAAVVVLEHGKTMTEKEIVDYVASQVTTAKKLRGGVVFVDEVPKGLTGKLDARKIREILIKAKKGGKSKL
Voltage-gated inwardly rectifying potassium channel KCNH2 (Homo sapiens), sequence (Q12809 whole entry, looked up): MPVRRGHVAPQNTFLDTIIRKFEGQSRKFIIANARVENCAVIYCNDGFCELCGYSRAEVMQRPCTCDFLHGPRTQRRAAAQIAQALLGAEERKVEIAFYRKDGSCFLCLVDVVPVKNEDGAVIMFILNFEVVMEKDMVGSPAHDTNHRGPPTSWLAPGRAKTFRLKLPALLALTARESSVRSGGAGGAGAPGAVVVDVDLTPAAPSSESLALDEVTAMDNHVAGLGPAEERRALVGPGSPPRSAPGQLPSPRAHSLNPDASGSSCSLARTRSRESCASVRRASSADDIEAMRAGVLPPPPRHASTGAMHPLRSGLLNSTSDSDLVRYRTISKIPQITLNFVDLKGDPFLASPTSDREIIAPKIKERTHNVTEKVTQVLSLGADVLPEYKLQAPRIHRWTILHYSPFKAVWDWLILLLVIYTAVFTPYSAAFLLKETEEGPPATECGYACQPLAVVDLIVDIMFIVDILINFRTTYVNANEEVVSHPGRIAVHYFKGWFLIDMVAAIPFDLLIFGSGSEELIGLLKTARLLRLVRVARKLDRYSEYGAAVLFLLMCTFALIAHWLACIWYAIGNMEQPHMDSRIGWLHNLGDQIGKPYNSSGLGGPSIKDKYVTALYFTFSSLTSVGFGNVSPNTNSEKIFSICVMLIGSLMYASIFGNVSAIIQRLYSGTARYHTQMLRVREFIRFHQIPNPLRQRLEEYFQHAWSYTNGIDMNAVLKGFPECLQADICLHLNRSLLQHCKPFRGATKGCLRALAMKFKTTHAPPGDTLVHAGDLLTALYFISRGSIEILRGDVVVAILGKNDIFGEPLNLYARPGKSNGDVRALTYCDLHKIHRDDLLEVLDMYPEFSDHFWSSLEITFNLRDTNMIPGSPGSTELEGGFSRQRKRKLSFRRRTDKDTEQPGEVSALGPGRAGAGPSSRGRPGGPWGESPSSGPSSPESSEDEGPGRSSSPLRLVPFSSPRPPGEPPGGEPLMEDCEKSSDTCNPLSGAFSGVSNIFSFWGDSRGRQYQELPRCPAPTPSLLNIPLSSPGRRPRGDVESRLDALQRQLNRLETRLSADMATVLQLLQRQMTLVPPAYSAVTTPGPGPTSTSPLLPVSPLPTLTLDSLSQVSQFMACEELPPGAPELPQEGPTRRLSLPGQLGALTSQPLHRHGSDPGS
Glucagon-like peptide 1 receptor (Homo sapiens), sequence (P43220 whole entry, looked up): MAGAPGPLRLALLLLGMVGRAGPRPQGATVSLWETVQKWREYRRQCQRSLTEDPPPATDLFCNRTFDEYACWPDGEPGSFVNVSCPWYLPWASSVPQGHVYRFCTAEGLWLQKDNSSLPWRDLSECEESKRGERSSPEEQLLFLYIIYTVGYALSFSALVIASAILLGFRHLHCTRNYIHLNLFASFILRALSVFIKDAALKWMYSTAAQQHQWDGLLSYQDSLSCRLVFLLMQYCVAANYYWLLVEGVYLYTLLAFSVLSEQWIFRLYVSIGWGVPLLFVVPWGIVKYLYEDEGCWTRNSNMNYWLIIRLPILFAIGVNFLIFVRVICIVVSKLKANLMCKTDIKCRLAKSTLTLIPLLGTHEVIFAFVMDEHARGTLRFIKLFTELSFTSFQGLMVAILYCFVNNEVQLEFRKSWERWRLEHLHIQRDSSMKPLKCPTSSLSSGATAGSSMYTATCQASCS
Glutaminase kidney isoform, mitochondrial (Homo sapiens), sequence (O94925 whole entry, looked up, canonical isoform): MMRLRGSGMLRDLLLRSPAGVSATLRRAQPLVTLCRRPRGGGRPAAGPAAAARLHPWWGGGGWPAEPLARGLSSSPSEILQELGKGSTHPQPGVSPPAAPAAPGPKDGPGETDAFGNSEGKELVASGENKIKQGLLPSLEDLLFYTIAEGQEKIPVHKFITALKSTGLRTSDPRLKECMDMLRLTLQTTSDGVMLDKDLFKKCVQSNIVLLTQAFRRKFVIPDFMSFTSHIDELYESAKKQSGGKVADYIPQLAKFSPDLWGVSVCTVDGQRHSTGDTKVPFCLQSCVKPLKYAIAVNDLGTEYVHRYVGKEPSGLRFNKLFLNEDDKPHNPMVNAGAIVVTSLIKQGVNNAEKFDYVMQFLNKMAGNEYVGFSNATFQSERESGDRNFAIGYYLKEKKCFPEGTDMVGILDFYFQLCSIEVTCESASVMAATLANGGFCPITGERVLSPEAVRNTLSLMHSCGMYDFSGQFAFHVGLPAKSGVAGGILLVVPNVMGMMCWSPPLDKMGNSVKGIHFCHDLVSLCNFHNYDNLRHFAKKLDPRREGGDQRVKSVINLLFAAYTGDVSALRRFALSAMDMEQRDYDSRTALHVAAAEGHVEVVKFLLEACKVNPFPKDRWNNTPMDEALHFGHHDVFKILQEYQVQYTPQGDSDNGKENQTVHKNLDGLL

With `CCCNCC(O)COc1ccccc1C(=O)CCc1ccccc1` (stereo unspecified), the Potency entry in assay [1], in assay [3], in assay [4] and in assay [6] was “inactive” each time. In assay [2], the Potency was 25.6 µM (active). In addition, in assay [5], the call was inactive.

For the compound `CC(C(=O)O)c1cccc(C(=O)c2ccccc2)c1` (stereo unspecified), the Potency result in [7], in assay [8], in [3], in assay [4] and in assay [6] was “inactive” throughout.

As to `COc1cc2nc(N(C)CCCNC(=O)C3CCCO3)nc(N)c2cc1OC` (stereo unspecified), the Potency result in assay [7], in assay [8], in assay [3], in [4] and in [6] was “inactive” throughout.

Regarding `CN1CCC(=C2c3ccccc3CC(=O)c3sccc32)CC1`, the Potency result in [1], in assay [3] and in [6] was “inactive” in each case.

For the compound `CN(CCOc1ccc(NS(C)(=O)=O)cc1)CCc1ccc(NS(C)(=O)=O)cc1`, the Potency result in [1], in assay [9] and in [2] was “inactive” throughout.

As to `CN1CCN(CCCN2c3ccccc3Sc3ccc(Cl)cc32)CC1`, the Potency result in [1], in assay [3] and in [6] was “inactive” throughout. For the same compound, the outcome in assay [5] was inactive.
